Laboratory results as given in PubChem BioAssay (EPA / NIEHS).
Results filed as inconclusive are left out. A structure can be active in one record and inactive in another. Active and inactive are the calls of the source. Rule for the calls, unless noted: active = hit-call score of the fitted dose curve at least 0.9, where 1 is the maximum; inconclusive = response in the unintended direction; inactive = score below 0.9.

What was measured:
[1] = Tanguay_ZF_120hpf_SOMI_legacy: (Legacy) Oregon State University Tanguay Lab 120 Hour Post-fertilization zebrafish Assay for Somite Malformation (AID 2283647)
Outline: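 Tropical 5D wild-type zebrafish embryos, dechorionated with pronase at 4 hpf, were placed singly at 6 hpf and statically exposed until 120 hpf at 28C in 0.64% DMSO. Somite malformation was scored present/absent by brightfield microscopy versus DMSO.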

[2] = Tanguay_ZF_120hpf_PFIN_legacy: (Legacy) Oregon State University Tanguay Lab 120 Hour Post-fertilization zebrafish Assay for Pectoral Fin Malformation (AID 2283648);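 note: each larva judged yes or no for fin defect by brightfield with dead larvae skipped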
Outline: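 Scoring of pectoral fin malformation was binary, made at 120 hpf on larvae exposed statically from 6 hpf after enzymatic chorion removal. Activity was fitted upward relative to DMSO controls at 0.64% (vol/vol).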

[3] = Tanguay_ZF_120hpf_PIG_legacy: (Legacy) Oregon State University Tanguay Lab 120 Hour Post-fertilization zebrafish Assay for Pigmentation Malformation (AID 2283650)
Outline: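 Endpoint is incidence of abnormal pigmentation at 120 hpf in dechorionated 5D zebrafish exposed singly from 6 hpf at 28C, DMSO vehicle at 0.64%. Embryos dying by 24 or 120 hpf are excluded from scoring.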

[4] = Tanguay_ZF_120hpf_CIRC_legacy: (Legacy) Oregon State University Tanguay Lab 120 Hour Post-fertilization zebrafish Assay for Circulatory Malformation (AID 2283651)
Outline: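 Embryos are dechorionated at 4 hpf, plated one per well at 6 hpf, then held under static exposure at 28C until 120 hpf. Malformations are recorded as binary calls; mortality excludes other endpoints.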

[5] = Tanguay_ZF_120hpf_TRUN_legacy: (Legacy) Oregon State University Tanguay Lab 120 Hour Post-fertilization zebrafish Assay for Truncated Body (AID 2283655)
Outline: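 Tropical 5D wild-type embryos, dechorionated with pronase at 4 hpf, were placed singly in wells at 6 hpf and statically exposed at 28C until 120 hpf, final DMSO 0.64%. Truncated body was scored present/absent by brightfield microscopy.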

[6] = Tanguay_ZF_120hpf_NC_legacy: (Legacy) Oregon State University Tanguay Lab 120 Hour Post-fertilization zebrafish Assay for Notochord and Tail Malformation (AID 2283656)
Outline: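 Binary scoring of notochord distortion by brightfield microscopy; embryos dying were not scored. Wild-type Tropical 5D embryos, chorion removed, exposed singly and statically from 6 to 120 hpf, 28C, sealed, 0.64% DMSO.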

[7] = Tanguay_ZF_120hpf_SWIM_legacy: (Legacy) Oregon State University Tanguay Lab 120 Hour Post-fertilization zebrafish Assay for Swim Bladder Malformation (AID 2283654);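 note: swim bladder malformation in each larva scored yes or no under brightfield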
Outline: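 Static waterborne exposure of single dechorionated Tropical 5D zebrafish embryos, 6–120 hpf, 28C, 0.64% DMSO final. Read-out: swim bladder malformation, present/absent, relative to DMSO negative control; trimethyltin chloride 5uM served as positive control.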

[8] = Tanguay_ZF_120hpf_CFIN_legacy: (Legacy) Oregon State University Tanguay Lab 120 Hour Post-fertilization zebrafish Assay for Caudal Fin Malformation (AID 2283649)
Outline: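 Tropical 5D wild-type embryos, dechorionated with pronase at 4 hpf, were placed singly in wells at 6 hpf and statically exposed to compound at 28C until 120 hpf (0.64% DMSO). Caudal fin malformation was scored present/absent by brightfield microscopy.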

[9] = read-out: kallikrein-3 (KLK3), KLK3 (gene 354); experiment: LTEA_HepaRG_KLK3: Life Technologies and Expression Analysis (LTEA) Assay for kallikrein-3 (KLK3) using HepaRG (AID 2283652; active = hit-call score of the fitted dose curve at least 0.9, where 1 is the maximum; inactive = score below 0.9); settings: mRNA level, 48 h; actives raise or lower the signal
Outline: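 KLK3 transcript levels were measured by TaqMan qRT-PCR with normalisation to three housekeeping genes. HepaRG cultures received chemicals for 48 h at up to 100 uM (half-log, 8 points, 0.5% DMSO vehicle), fitted in both directions against DMSO.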

[10] = read-out: solute carrier (SLC22A6), SLC22A6 (gene 9356); experiment: LTEA_HepaRG_SLC22A6: Life Technologies and Expression Analysis (LTEA) Assay for solute carrier (SLC22A6) using HepaRG (AID 2283653; active = hit-call score of the fitted dose curve at least 0.9, where 1 is the maximum; inactive = score below 0.9); settings: mRNA level, 48 h; actives raise or lower the signal
Method: LTEA_HepaRG is a cell based, multiplexed-readout assay that uses HepaRG, a human liver cell line, with measurements taken at 48 hours after chemical dosing on a 96-well plate.LTEA_HepaRG_SLC22A6 is one of 102 assay component(s) measured in the LTEA HepaRG cell culture assay. It is a marker of NR mediated transport.Data from the assay component LTEA_HepaRG_SLC22A6 was analyzed into 1 endpoint. This assay endpoint, LTEA_HepaRG_SLC22A6, was analyzed with bidirectional fitting relative to DMSO as the negative control and baseline of activity. Using a type of inducible reporter, measures of mRNA induction for gain or loss-of-signal activity can be used to understand regulation of transcription factor activity. To generalize the intended target to other relatable targets, this assay endpoint is annotated to the transporter intended target family, where the subfamily is organic anion transporter.
A total of 1060 chemcials from the ToxCast library were tested in eight-point concentration-response experiments. Cell culture and cytotoxicity assays were conducted at Thermo Fisher Scientific's Custom Services facility (Madison, WI). A single lot of human HepaRG cells (Thermo Fisher Scientific, Frederick, MD) was used for the cell culture experiments. 96-well format collagen type I coated plates of human HepaRG cells were prepared using established methods. Briefly, cryopreserved HepaRG cells were thawed, plated at a density of approximately 100,000 cells/well in HepaRG Thaw, Plate, and General Purpose media (HPRG770, Thermo Fisher Scientific), and incubated for 48 hours. 0.5% DMSO was selected as vehicle control to balance the requisite need of DMSO in HepaRG cultures to maintain differentiation (for example, baseline metabolism, proportions of hepatocytes vs. cholangiocytes), while enabling further hepatic receptor pathway activation (for example, PXR and CAR) in response to chemical exposure. 48 hours after plating, the culture medium was replaced with HepaRG Serum-Free Incudtion Media. Cells were exposed to each test chemical in duplicate and maintained in CO2 incubators for another 48 hours. Chemical plates were thawed to room temperature and 200x concentrations of treatment groups were prepared. 8-point conentration-reponse curves were made with the highest exposure at 100 uM, followed by half-log dilutions, all in 0.5% DMSO. […] Fluidigm's 96.96 Dynamic ArrayTM (Fluidigm, Amsterdam, the Netherlands) technology was used for gene expression analyses by quantitative reverse transcription polymerase chain reaction (qRT-PCR, performed by Quintiles/Expression Analysis, Durham, NC)89. […]

Measured: AC50

O=c1[nH]c(=O)[nH]c(=O)[nH]1
inactive: [1] | [2] | [3] | [4] | [5] | [6]

CC12CC1(C)C(=O)N(c1cc(Cl)cc(Cl)c1)C2=O (stereo not drawn)
inactive: [1] | [3] | [4] | [7] | [5] | [6]

CCOP(=S)(OCC)Oc1nc(Cl)c(Cl)cc1Cl
inactive: [1] | [8] | [3] | [4] | [5] | [6]

CCOP(=S)(OCC)SCSP(=S)(OCC)OCC
not listed: [3] | [9] | [10]
inactive: all other assays above

C[C@@H]1C[C@@H]([C@H](O)CC2CC(=O)NC(=O)C2)C(=O)[C@@H](C)C1
inactive: [1] | [8] | [3] | [4] | [5]

CC(C)(C)c1cc(O)ccc1O
inactive: [1] | [2] | [8] | [4] | [5] | [6]

O=C(O)C(Cl)(Cl)Cl
not listed: [9] | [10]
inactive: all other assays above

O=C(O)C(F)(F)C(F)(F)C(F)(F)C(F)(F)C(F)(F)C(F)(F)F
inactive: [2] | [8] | [3] | [4] | [7] | [6]

O=C(O)C(F)(F)C(F)(F)C(F)(F)C(F)(F)C(F)(F)C(F)(F)C(F)(F)C(F)(F)C(F)(F)C(F)(F)F
not listed: [7]
inactive: all other assays above

ClCC(Cl)CCl
not listed: [2] | [9] | [10]
inactive: all other assays above

COc1cc(-c2ccc(N)c(OC)c2)ccc1N
active: [2] 87.5 µM | [7] 95.5 µM
inactive: [1] | [2] | [8] | [3] | [4] | [5] | [6]

C[C@]12CCC(=O)C[C@@H]1CC[C@@H]1[C@@H]2CC[C@]2(C)[C@@H](O)CC[C@@H]12
not listed: [7] | [9] | [10]
inactive: all other assays above

O=[N+]([O-])c1ccc(O)c([N+](=O)[O-])c1
inactive: [2] | [3] | [4] | [7] | [6]

Cn1sc(Cl)cc1=O
inactive: [2] | [8] | [3] | [7]

NC(=O)O
not listed: [2] | [3]
inactive: all other assays above

CCCCCCCCc1ccc(O)cc1
inactive: [1] | [2] | [8] | [7] | [5] | [6]

ClC1(Cl)C2(Cl)C3(Cl)C4(Cl)C(Cl)(Cl)C5(Cl)C3(Cl)C1(Cl)C5(Cl)C24Cl (stereo not drawn)
inactive: all assays above

CC(C)(C)CC(C)(C)c1ccc(O)cc1
inactive: [1] | [2] | [8] | [7] | [5] | [6]

Oc1cccc2cccnc12
not listed: [5] | [7] | [9]
inactive: all other assays above

CCC(=O)C(CC(C)N(C)C)(c1ccccc1)c1ccccc1 (stereo not drawn)
not listed: [9] | [10]
inactive: all other assays above

CN(C)N=O
inactive: [1] | [8] | [4] | [5] | [6]

O=C1C2(Cl)C3(Cl)C4(Cl)C(Cl)(Cl)C5(Cl)C3(Cl)C1(Cl)C5(Cl)C24Cl (stereo not drawn)
active: [5] 15.2 µM
not listed: [7] | [9] | [10]
inactive: all other assays above

C=C(C)C(=O)[O][Sn]([CH2]CCC)([CH2]CCC)[CH2]CCC
not listed: [9] | [10]
inactive: all other assays above

CCC(C)(C)c1ccc(O)c(C(C)(C)CC)c1
inactive: [1] | [8] | [3] | [4] | [7] | [5]

C=CC(=O)OCCCCCC(C)C
not listed: [3] | [9] | [10]
inactive: all other assays above

Cc1ccccc1N
not listed: [9] | [10]
inactive: all other assays above

CC(=O)[O][Hg][c]1ccccc1
not listed: [9] | [10]
inactive: all other assays above

CCN1CCC2(CC1)COc1cc3c(cc12)N(C(=O)c1ccc(-c2ccc(-c4nnc(C)o4)cc2C)cc1)CC3
not listed: [8] | [9] | [10]
inactive: all other assays above

CC(C)(c1ccccc1)c1ccc(O)c(C(C)(C)c2ccccc2)c1
inactive: [2] | [8] | [3] | [4] | [7] | [5]

CC(C)(OO)c1ccccc1
not listed: [6] | [9] | [10]
inactive: all other assays above

O=C(Nc1ccc2[nH]ccc2c1)c1cc2cc(F)ccc2n1Cc1cccc(F)c1
not listed: [9] | [10]
inactive: all other assays above
